beta cell repl – inducers of MIN6 beta-cell proliferation, primary screen, ATP luminescence, uHTS; MIN6 cells proliferation, ATPlite luminescence, 48 h; cells starved in 0.2% serum; 100% = growth in 10% serum; proliferation, % at 10 µM; 0.29% of 330,000 active; AID 2380, 2010;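 active = compounds whose signal lies at least 3.5 SD above the mean of all wells on their plate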
FAS TE block – FAS thioesterase domain inhibitors, primary screen, biochemical, fluorescence intensity, uHTS | inhibition, % at 15 µM | Fatty acid synthase (Homo sapiens), P49327 | AID 602261, 2012 | 0.67% of 360,000 active | recombinant FAS-TE, OMFH fluorogenic substrate, fluorescence endpoint;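 active = compounds whose normalised, plate-corrected inhibition of enzyme fluorescence in the single-dose primary screen is 50% or more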
pCIP destab – p/CIP-EGFP fusion destabilizers, primary screen, fluorescence, F442A cells | AID 1984, 2009 | 0.01% of 290,000 active | 16 h | decrease of EGFP signal, % at 10 µM;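 active = EGFP signal decrease of at least 30% at 10 µM or well 3 SD below plate mean, unless failing retest; inactive = the rest, including hits failing retest or dose response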
MPTP inh – mitochondrial permeability transition pore inhibitors, primary screen, biochemical, isolated mouse mitochondria, absorbance | Ca2+ swelling absorbance, 30 min | inhibition, % at 10 µM | 1.4% of 360,000 active;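 active = inhibition of 50% or more, scaled per plate between neutral and stimulator controls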
NR3A LBD binder – binders of NR3A ligand-binding domain, primary screen, biophysical, differential scanning fluorimetry, uHTS; Glutamate receptor ionotropic, NMDA 3A (GRIN3A) ligand-binding domain; NR3A LBD differential scanning fluorimetry, Tm shift; 0% = protein alone, 100% = glycine-bound protein; Tm shift relative to glycine control, % at 25 µM; 2.5% of 340,000 active; AID 1259313, 2017;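 active = melting temperature shift of at least 10% of the positive control shift, at one fixed dose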
Numbers stand for hits; - = inactive; . = not tested or not shown. This is a sample that favours compounds with a hit; in the whole collection about 4.1% have one here.

SMILES | beta cell repl | FAS TE block | pCIP destab | MPTP inh | NR3A LBD binder
Cc1ccc(C)c(OCC(=O)N(Cc2ccccc2)c2c(N)n(Cc3ccccc3)c(=O)[nH]c2=O)c1 | . | - | . | - | -
O=C(COC(=O)/C=C/c1cc(Br)ccc1F)Nc1ccc2[nH]c(=O)[nH]c2c1 | - | - | . | - | 10
Cc1ccc(S(=O)(=O)N/N=C/c2c[nH]c3ccccc23)cc1 | - | - | - | - | 31
Cc1ccc(S(=O)(=O)c2nnn3c2nc(N2CCOCC2)c2ccccc23)cc1 | - | - | - | - | -
Cc1cccc(C(=O)Oc2ccc(/C=N/NC(=O)c3ccc(O)cc3)cc2)c1 | - | - | - | - | 23
Cc1ccc(/C=N/NC(=O)c2nnn(-c3nonc3N)c2CNc2ccccc2)cc1 | - | - | - | - | 35
CCc1cc2c(=O)c(-c3cnn(-c4ccccc4)c3)c(C)oc2cc1OCC(=O)Nc1cccc(C)c1 | - | - | - | - | -
CC(=O)c1c(C)[nH]c(C(=O)OCc2ccccc2)c1C | - | - | - | - | -
CC1(C(=O)NS(=O)(=O)c2cccc(F)c2)CCN1C(=O)C1(c2ccc(Cl)cc2)CCC1 (stereo not given) | . | - | . | - | .
Cc1ccc(S(=O)(=O)CCC(=O)OCC(=O)NCCc2ccccc2)cc1 | - | - | . | - | 15.5
OC(CNCc1ccco1)Cn1c2ccc(Br)cc2c2cc(Br)ccc21 (stereo not given) | - | - | - | - | 24
O=C(N/N=C/c1c[nH]c2ccccc12)c1cc(-c2ccccc2)n[nH]1 | - | - | - | - | 31
O=C1/C(=C\c2ccc(O)cc2)SC(=S)N1c1cccnc1 | - | - | - | - | 29
Cc1ccc(NC(=O)c2ccc(-n3cccn3)c([N+](=O)[O-])c2)cc1 | - | - | - | - | -
Cc1[nH]n(-c2nc(-c3ccc(Cl)cc3)cs2)c(=O)c1N=Nc1ccc(O)cc1 | - | - | - | - | 19
Cc1csc(=O)n1CC(=O)OCC(=O)c1c(N)n(CC(C)C)c(=O)n(C)c1=O | - | - | . | - | -
O=S(c1ccccc1O)S(=O)c1ccccc1O (stereo not given) | . | - | . | - | -
O=C(NC(=S)Nc1ccccn1)c1ccc([N+](=O)[O-])cc1 | - | - | - | - | 11
CC(C)c1nnc(NC(=O)CCC(=O)NC2CCCCC2)s1 | - | . | - | . | -
S=c1nc2[nH]c3ccccc3c2n[nH]1 | . | - | . | - | 20
COc1ccccc1Nc1nc(-c2ccc([N+](=O)[O-])cc2)nc2ccccc12 | - | - | . | - | 39
COCCNC(=O)c1ccc(CS(=O)(=O)c2cccc(C(F)(F)F)c2)o1 | - | - | - | - | -
NC(=Nc1c([N+](=O)[O-])cnc2ccccc12)N1CCOCC1 | . | - | . | - | .
CCc1ccc(NC(=O)Cc2ccc(NC3=NC4CS(=O)(=O)CC4S3)cc2)cc1 (stereo not given) | - | - | - | - | 10
COc1cccc(NC(=O)CSc2nnc(NC(=O)C3CCC3)s2)c1 | - | - | - | - | 12
SMILES | beta cell repl | FAS TE block | pCIP destab | MPTP inh | NR3A LBD binder
O=C(NCc1ccc2c(c1)OCO2)C(=O)NCC1OCCCN1S(=O)(=O)c1cc(F)ccc1F (stereo not given) | - | - | - | - | 13
CCc1cc(=O)oc2cc(OC(C)C(=O)N3CC[C@@]4(O)CCCC[C@H]4C3)ccc12 (stereo not given in full) | . | - | . | - | .
CCCN1CCN(CCCNC(=S)Nc2ccc3nc(N4CCN(CC)CC4)cc(C)c3c2)CC1 | - | - | 80 | - | -
O=C(Nc1ccc2c(c1)OCCO2)C(c1ccnc2ccccc12)N1CCN(C/C=C/c2ccccc2)CC1 (stereo not given) | . | - | . | - | .
COc1ccc(CN(Cc2ccccn2)C(=O)CN2C(=O)COc3ccccc32)cc1 | - | - | - | - | -
CC(=O)c1ccc(NC(=O)C2CCN(S(=O)(=O)c3ccc4c(c3)N(C(C)=O)CCO4)CC2)cc1 | - | - | - | - | 19
c1ccc(CN(CCN2CCOCC2)Cc2ccccc2)cc1 | . | - | . | - | -
O=C(NCc1ccco1)c1ccc(S(=O)(=O)N2CCOCC2)cc1 | - | - | - | - | -
O=C(Cc1ccc([N+](=O)[O-])cc1)Nc1ccc2c(c1)OCO2 | - | - | - | - | -
Cc1ccc2oc(=O)cc(/C=C/c3ccccc3)c2c1 | - | - | - | - | 18
CC(=O)Nc1cc(-c2cccc(C(=O)N(C)C)c2)cn2c(-c3ccc(C(C)=O)cc3)cnc12 | . | - | . | - | .
COc1cc(/C=N/Nc2ccc([N+](=O)[O-])cc2S(=O)(=O)N2CCOCC2)cc(OC)c1OC | - | - | - | - | -
O=C(NNC(=O)c1cccc2ccccc12)c1ccc(Cl)cc1Cl | . | - | . | - | 23
CS(=O)(=O)Nc1ccc(C2=NN(C(=O)c3ccco3)C(c3ccccc3)C2)cc1 (stereo not given) | - | - | - | - | 12
O=C(Cn1cc([N+](=O)[O-])cn1)NC1CCCCCC1 | - | - | - | - | -
O=S(=O)(/N=C(/Nc1ccc(Cl)c(S(=O)(=O)Nc2ccccc2Cl)c1)c1ccc(F)cc1)c1ccccc1 | - | - | - | - | 14
Cc1cc(C)n(-c2nc3ccccc3s2)n1 | - | - | - | - | -
CCOC(=O)C1CCCN(C(=O)c2cccc(OC(F)(F)F)c2)CC1 (stereo not given) | . | - | . | - | .
O=[N+]([O-])c1ccccc1-c1cc(-c2ccccc2O)n[nH]1 | - | - | - | - | -
O=C(O)c1ccn[nH]1 | - | - | . | - | -
Cc1oc(C(C)(C)C)cc1-c1cc(NC(=O)c2ccc([N+](=O)[O-])cc2)n[nH]1 | - | - | - | - | 15
Cc1cccnc1Nc1nc(-c2ccc(F)cc2)cs1 | - | - | - | - | -
Cc1cccc(-n2[nH]c(C)c(C=Nc3ccc4[nH]c(=O)[nH]c4c3)c2=O)c1 | - | - | - | - | 32
CCc1sc(C(=O)Nc2ccc(NC(C)=O)cc2)cc1C | - | - | - | - | 11
COc1cc(/C=N/NC(=O)c2sc(N)c(C#N)c2C)ccc1O | - | - | - | - | 15
SMILES | beta cell repl | FAS TE block | pCIP destab | MPTP inh | NR3A LBD binder
C[C@@H]1CCCN1[C@H]1CS(=O)(=O)N[C@@H]1COCc1ccccc1 | . | - | . | - | .
CCCc1cc(C(=O)Nc2cccc(Cl)c2)no1 | - | - | - | - | 13
CSc1ccc(NC(=O)Nc2ccc(C(=O)NCC(=O)O)cc2)cc1 | - | - | - | - | 15
COc1ccc(S(=O)(=O)N(C)C[C@@H]2Oc3cc(Br)ccc3S(=O)(=O)N([C@H](C)CO)C[C@@H]2C)cc1 | . | - | . | - | .
COc1cccc2c1C(CCCC(=O)O)CCC2 (stereo not given) | . | - | . | - | -
CC(C)c1ccc(-c2cc(C(=O)N3CCOCC3)c3cc(Br)ccc3n2)cc1 | - | - | - | - | 18.6
Cc1onc(-c2c(F)cccc2Cl)c1C(=O)OCC(=O)c1c[nH]c2ccccc12 | - | - | - | - | 13
O=C(COC(=O)/C=C/c1cccc(F)c1)NCc1ccc2c(c1)OCO2 | . | - | . | - | .
O=C(N=Nc1c(O)[nH]c2ccccc12)c1cccc(S(=O)(=O)N2CCCCC2)c1 | - | - | - | - | -

Source: PubChem BioAssay (Sanford-Burnham Center for Chemical Genomics)
